# Legend:
# [1] = target: T1, TGF-beta receptor type-1 (Homo sapiens) (UniProt P36897); conditions: at 1 µM
# T1 sequence (whole entry): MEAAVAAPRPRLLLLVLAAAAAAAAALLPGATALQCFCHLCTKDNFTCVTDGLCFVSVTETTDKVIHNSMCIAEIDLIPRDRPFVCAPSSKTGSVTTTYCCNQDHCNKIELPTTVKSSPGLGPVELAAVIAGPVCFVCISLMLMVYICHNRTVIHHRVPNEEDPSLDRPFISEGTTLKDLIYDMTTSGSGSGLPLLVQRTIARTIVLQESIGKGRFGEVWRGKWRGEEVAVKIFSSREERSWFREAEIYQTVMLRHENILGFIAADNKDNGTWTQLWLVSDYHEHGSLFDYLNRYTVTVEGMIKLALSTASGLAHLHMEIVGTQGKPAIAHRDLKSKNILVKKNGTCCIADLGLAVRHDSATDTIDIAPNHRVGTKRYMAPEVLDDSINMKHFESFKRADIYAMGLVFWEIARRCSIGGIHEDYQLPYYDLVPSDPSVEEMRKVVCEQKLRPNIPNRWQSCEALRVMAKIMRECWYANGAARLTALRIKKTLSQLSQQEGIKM
# [2] = target: T1, TGF-beta receptor type-1 (Homo sapiens); conditions: at 10 µM
# [3] = target: Insulin-like growth factor 1 receptor (Homo sapiens) (UniProt P08069); conditions: at 1 µM
# [4] = target: Insulin-like growth factor 1 receptor (Homo sapiens) (UniProt P08069); conditions: at 10 µM
# [5] = target: T2, Inhibitor of nuclear factor kappa-B kinase subunit alpha (Homo sapiens) (UniProt O15111); conditions: at 1 µM
# T2 sequence (whole entry): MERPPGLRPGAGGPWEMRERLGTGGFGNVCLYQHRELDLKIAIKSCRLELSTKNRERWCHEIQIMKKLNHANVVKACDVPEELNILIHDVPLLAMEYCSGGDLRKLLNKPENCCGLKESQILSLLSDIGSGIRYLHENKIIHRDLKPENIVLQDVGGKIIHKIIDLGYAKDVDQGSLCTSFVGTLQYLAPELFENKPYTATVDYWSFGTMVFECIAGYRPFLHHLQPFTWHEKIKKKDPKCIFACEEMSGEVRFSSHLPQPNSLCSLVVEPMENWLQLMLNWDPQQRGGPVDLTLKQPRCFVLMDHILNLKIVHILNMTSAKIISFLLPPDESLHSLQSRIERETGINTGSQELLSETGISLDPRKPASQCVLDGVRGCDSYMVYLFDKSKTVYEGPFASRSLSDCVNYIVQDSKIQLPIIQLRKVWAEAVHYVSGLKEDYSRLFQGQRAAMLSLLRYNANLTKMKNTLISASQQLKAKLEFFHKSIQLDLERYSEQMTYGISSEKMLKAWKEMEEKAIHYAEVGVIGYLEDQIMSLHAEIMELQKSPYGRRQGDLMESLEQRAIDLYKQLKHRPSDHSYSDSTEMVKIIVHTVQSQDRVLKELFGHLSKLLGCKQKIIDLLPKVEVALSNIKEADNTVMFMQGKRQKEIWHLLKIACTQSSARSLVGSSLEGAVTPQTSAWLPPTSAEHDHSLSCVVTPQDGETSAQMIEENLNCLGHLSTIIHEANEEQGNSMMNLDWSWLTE
# [6] = target: T2, Inhibitor of nuclear factor kappa-B kinase subunit alpha (Homo sapiens); conditions: at 10 µM
# [7] = target: T3, Inhibitor of nuclear factor kappa-B kinase subunit beta (Homo sapiens) (UniProt O14920); conditions: at 1 µM
# T3 sequence (whole entry): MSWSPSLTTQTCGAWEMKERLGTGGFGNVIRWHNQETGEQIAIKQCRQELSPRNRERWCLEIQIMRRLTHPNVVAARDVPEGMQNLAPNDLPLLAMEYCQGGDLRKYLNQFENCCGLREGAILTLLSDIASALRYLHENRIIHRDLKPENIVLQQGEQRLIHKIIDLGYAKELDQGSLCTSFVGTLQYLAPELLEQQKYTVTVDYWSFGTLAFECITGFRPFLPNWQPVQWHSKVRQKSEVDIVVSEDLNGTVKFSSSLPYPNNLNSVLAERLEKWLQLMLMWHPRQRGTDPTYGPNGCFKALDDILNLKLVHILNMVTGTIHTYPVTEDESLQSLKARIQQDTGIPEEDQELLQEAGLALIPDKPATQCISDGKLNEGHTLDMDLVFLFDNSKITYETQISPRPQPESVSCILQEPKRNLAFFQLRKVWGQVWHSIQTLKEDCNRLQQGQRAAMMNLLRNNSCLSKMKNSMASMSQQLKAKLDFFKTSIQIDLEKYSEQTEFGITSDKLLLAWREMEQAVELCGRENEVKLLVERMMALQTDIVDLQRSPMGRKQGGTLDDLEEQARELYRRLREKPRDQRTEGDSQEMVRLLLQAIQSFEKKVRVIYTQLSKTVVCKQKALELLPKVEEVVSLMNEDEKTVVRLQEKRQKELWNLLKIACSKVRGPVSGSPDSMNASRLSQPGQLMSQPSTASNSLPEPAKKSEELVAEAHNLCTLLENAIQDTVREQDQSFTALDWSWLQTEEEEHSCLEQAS
# [8] = target: T3, Inhibitor of nuclear factor kappa-B kinase subunit beta (Homo sapiens); conditions: at 10 µM
# [9] = target: Insulin receptor (Homo sapiens) (UniProt P06213); conditions: at 1 µM
# Chain of Insulin receptor (Homo sapiens) (P06213 28-758 limits assumed): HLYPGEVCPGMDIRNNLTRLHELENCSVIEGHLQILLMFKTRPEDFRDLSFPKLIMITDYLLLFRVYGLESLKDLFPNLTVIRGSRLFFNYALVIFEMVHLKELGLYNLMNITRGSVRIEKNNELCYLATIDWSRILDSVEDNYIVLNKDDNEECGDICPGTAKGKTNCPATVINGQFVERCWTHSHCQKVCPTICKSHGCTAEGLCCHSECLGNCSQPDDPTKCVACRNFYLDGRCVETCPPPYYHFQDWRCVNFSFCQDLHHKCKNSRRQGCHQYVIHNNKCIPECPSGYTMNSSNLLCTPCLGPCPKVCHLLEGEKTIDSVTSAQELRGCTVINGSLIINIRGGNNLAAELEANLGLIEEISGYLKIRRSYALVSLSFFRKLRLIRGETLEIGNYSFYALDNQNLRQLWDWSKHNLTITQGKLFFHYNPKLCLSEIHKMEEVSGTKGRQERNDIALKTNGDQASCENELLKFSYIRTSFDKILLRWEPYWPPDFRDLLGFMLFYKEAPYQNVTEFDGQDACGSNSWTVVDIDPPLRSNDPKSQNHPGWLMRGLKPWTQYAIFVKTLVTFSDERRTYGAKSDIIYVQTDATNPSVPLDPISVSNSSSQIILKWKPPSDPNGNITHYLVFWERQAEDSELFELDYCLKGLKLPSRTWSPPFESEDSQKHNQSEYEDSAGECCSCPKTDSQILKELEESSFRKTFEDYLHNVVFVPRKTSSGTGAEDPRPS
# Chain of Insulin receptor (Homo sapiens) (P06213 763-1382 limits assumed): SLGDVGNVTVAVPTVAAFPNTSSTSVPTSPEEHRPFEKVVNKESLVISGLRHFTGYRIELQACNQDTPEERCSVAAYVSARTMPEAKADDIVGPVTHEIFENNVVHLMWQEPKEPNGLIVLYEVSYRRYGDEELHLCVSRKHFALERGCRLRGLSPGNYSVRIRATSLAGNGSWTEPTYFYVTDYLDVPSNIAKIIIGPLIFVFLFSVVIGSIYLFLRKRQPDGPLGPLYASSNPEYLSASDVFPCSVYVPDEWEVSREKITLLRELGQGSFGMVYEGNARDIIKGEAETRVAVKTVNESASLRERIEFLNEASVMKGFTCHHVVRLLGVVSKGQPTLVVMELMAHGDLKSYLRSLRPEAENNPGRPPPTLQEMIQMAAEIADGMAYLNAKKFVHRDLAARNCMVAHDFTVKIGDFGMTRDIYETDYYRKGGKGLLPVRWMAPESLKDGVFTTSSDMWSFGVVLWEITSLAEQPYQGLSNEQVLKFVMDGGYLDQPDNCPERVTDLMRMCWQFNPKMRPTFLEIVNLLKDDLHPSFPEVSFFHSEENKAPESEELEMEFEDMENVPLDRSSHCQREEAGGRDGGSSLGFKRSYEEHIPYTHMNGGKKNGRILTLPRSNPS
# Chain of Insulin-like growth factor 1 receptor (Homo sapiens) (P08069 31-736 limits assumed): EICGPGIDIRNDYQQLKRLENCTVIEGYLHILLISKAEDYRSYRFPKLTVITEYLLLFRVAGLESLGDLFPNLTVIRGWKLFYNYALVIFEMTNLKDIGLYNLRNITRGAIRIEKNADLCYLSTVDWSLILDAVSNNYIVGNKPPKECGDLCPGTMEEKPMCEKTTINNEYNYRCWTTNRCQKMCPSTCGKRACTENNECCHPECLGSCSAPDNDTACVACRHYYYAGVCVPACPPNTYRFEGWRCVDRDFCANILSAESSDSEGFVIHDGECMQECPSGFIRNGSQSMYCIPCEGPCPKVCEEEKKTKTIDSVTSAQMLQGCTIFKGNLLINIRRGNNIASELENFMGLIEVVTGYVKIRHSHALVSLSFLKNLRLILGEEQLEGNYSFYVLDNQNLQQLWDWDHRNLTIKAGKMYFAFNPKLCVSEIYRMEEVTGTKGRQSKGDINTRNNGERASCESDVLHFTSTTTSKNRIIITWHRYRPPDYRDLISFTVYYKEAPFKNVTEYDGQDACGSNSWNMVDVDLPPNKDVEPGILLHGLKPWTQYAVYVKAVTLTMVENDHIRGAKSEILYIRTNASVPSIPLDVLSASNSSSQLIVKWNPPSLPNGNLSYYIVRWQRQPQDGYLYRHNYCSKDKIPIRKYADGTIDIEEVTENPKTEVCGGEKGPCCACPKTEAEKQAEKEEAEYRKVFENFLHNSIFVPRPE
# Chain of Insulin-like growth factor 1 receptor (Homo sapiens) (P08069 741-1367 limits assumed): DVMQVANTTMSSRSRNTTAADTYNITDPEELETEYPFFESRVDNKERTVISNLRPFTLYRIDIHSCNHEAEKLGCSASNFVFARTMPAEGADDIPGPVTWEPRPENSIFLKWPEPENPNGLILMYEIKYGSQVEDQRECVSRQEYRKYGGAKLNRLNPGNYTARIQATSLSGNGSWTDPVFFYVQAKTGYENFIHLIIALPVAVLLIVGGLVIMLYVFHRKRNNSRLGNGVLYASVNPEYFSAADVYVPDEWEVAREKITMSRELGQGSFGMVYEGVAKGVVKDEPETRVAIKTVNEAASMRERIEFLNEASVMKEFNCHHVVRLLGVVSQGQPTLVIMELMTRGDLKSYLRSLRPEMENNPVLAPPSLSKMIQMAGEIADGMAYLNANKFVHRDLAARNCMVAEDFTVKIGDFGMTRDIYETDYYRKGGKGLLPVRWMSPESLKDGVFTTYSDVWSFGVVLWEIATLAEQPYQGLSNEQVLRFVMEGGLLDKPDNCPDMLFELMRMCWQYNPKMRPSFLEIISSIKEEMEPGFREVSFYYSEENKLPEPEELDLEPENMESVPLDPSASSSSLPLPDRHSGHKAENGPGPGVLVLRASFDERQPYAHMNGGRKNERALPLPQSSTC
structure (smiles),measurement,setting,value
Cc1cc(Nc2nc(-c3ccccc3)nc3ccccc23)n[nH]1,residual activity,[1],96%
same,residual activity,[2],78%
same,residual activity,[3],20%
same,residual activity,[4],1%
same,residual activity,[5],102%
same,residual activity,[6],72%
same,residual activity,[7],78%
same,residual activity,[8],51%
same,residual activity,[9],16%

# — ChEMBL document CHEMBL2218924, “A broad activity screen in support of a chemogenomic map for kinase signalling research and drug discovery” (Biochem J, 2013)
